CYP2C9 inhib: blockers of cytochrome P450 2C9 activity – biochemical, luminescence, ADME assay, primary screen; P11712; CYP2C9 Supersomes, luciferin-H conversion; inhibition, % at 5 µM; actives 20% (n = 96,000); AID 777, 2007;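 active = blocking of liver enzyme CYP2C9 beyond about 50% at 5 µM, limit read from the data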
CYP2C9 act: human CYP2C9 activators, primary screen, biochemical, luminescence | actives 1.4% (n = 96,000) | activation factor at 5 µM | recombinant CYP2C9, luciferin-H conversion; hits give high values; factor 1 = untreated enzyme, 0 = blocked;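 active = activation factor of 2 or more for CYP2C9 at a 5 µM dose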;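 also: 0 = sulfaphenazole-blocked wells and 1 = vehicle-only wells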
sEH inhibitor: soluble epoxide hydrolase inhibitors, primary screen, biochemical, human sEH | actives 0.34% (n = 91,000) | recombinant human sEH enzymatic activity assay | inhibition, % at 2 µM | Bifunctional epoxide hydrolase 2 (Homo sapiens), P34913; in the data active = inhibition above about 80%
sEH activator: soluble epoxide hydrolase activators, primary screen, biochemical, human sEH; Bifunctional epoxide hydrolase 2 (Homo sapiens), P34913; purified human sEH enzymatic activity, activator screen; activation, % at 2 µM; actives 0.04% (n = 91,000); AID 717, 2007; in the data active = activation above about 37%
CYP2C19 inhib: blockers of cytochrome P450 2C19 activity – biochemical, luminescence, ADME assay, primary screen; actives 21% (n = 96,000); AID 778, 2007; CYP2C19 Supersomes, luciferin-H EGE luminescence, 30 min; inhibition, % at 5 µM; P33261;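 active = CYP2C19 inhibition above a set limit at 5 µM in the primary screen, cut at about 50% in these data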;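 also: plate controls were negative control wells for no effect and 2.5 mM tranylcypromine positive control for full effect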
Target sequence (P33261 whole entry, looked up): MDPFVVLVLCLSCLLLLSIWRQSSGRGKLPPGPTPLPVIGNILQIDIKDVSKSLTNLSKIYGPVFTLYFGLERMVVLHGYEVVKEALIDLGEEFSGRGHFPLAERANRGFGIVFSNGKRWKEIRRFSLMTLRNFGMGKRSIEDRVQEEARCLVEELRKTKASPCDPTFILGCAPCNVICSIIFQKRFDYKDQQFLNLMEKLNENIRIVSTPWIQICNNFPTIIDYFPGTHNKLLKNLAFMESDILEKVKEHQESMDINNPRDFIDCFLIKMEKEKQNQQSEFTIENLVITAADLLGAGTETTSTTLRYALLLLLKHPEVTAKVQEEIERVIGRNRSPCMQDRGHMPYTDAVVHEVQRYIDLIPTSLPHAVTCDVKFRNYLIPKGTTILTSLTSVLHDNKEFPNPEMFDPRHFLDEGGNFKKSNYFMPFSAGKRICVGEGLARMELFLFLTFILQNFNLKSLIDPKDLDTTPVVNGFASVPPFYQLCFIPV
CYP2C19 activ: human CYP2C19 activators, primary screen, biochemical, luminescence | Cytochrome P450 2C19 (Homo sapiens), P33261 | recombinant CYP2C19, luciferin-H EGE luminescence; hits give high values; 0 = fully inhibited enzyme, 1 = untreated enzyme | activation factor at 5 µM | 96,000 tested, under 10 active;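 active = activation factor of at least 2 at 5 µM in the primary screen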;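 also: 0 = wells with 2.5 mM tranylcypromine and 1 = vehicle-only wells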
An asterisk follows results filed as active; . = no result shown. An excerpt weighted towards active compounds, which were near 27% of everything screened.

SMILES	CYP2C9 inhib	CYP2C9 act	sEH inhibitor	sEH activator	CYP2C19 inhib	CYP2C19 activ
CC(CN1CCCC1)OC(=O)COc1ccccc1 (stereo unspecified)	3	1	9	-11	-16	1.2
COc1cc(C(=O)N2CCC(n3cnc4cc(F)ccc43)CC2)cc(OC)c1OC	9	0.9	6	-3	12	0.9
N#Cc1cc(C#N)c(N2CCN(c3cccc(Cl)n3)CC2)nc1N	36	0.6	-1	2	98*	0
O=C(Nc1cccc(N2CCCC2)c1)c1cccs1	12	0.9	6	-7	-2	1
Cc1c(-n2cc(C(=O)c3cc(Br)ccc3O)cc(C#N)c2=O)c(=O)n(-c2ccccc2)n1C	64*	0.4	-8	9	36	0.6
CCn1c(=O)c2cc(S(=O)(=O)NCc3ccccc3)ccc2n(CC)c1=O	13	0.9	-4	10	16	0.8
CC(C)c1nc2sc3c(SCC(=O)NCc4ccco4)ncnc3c2c2c1CCC2	70*	0.3	.	.	59*	0.4
O=C(OCC#CCSc1nc2ccccc2o1)c1cc2ccccc2o1	.	.	13	-8	.	.
Cc1cccc(N=c2oc3cc(O)ccc3cc2C(N)=O)c1	69*	0.3	-8	6	18	0.8
O=C(NCCc1ccccc1)NC1CCCCC1	16	0.8	82*	-82	59*	0.4
CCOC(=O)c1[nH]c(C)c(C(=O)Nc2ccc(C)c(F)c2)c1C	-6	1.1	.	.	-12	1.1
COc1cc(OC)c(C#N)c(S(=O)(=O)Cc2ccccc2)c1	-44	1.4	3	-3	96*	0
CC(=O)N1CCN(Cc2nc3cc(NC(=O)c4ccccc4C)ccc3n2C)CC1	3	1	-14	17	7	0.9
CCC(C(=O)O/N=C(\N)c1cccc(C)c1)c1ccccc1 (stereo unspecified)	23	0.8	9	-9	12	0.9
CC(C)N(Cc1ccccc1)S(=O)(=O)N(C)C	23	0.8	-11	9	77*	0.2
CCOC(=O)NC1(C(F)(F)F)C(=O)N(Cc2ccccc2)C2=C1C(=O)CC(C)(C)C2 (stereo unspecified)	4	1	4	-2	71*	0.3
O=C1NC2(CCOc3ccccc32)C(=O)N1CC(=O)N(Cc1ccccc1)C1CCS(=O)(=O)C1 (stereo unspecified)	22	0.8	4	-5	16	0.8
Cc1noc(C)c1COC(=O)c1ccccc1Sc1ccccc1C#N	74*	0.3	0	1	59*	0.4
C=CCNC(=S)NNC(=O)COc1cccc(Cl)c1	10	0.9	11	-9	60*	0.4
O=C(c1cccs1)N(Cc1ccco1)C1CCS(=O)(=O)C1 (stereo unspecified)	-5	1.1	-3	1	56*	0.4
Cc1ccc(-c2nc(CSCC(=O)NCc3cccnc3)c(C)o2)cc1	14	0.9	10	-8	3	1
O=C(CSc1nnc(-c2ccco2)n1Cc1ccccc1)NC(=O)NCc1ccccc1	30	0.7	-23	21	62*	0.4
CC(=O)NC1C(=O)Nc2c(C)cc(C)cc21 (stereo unspecified)	4	1	6	-9	0	1
C/C(=C\C(=O)c1ccccc1)NCc1ccc(F)cc1	4	1	6	-2	34	0.7
CN(C)c1ccc(C2OC(=O)C3(CCCC3)C(=O)C2(C)C)cc1 (stereo unspecified)	-8	1.1	-15	15	16	0.8
SMILES	CYP2C9 inhib	CYP2C9 act	sEH inhibitor	sEH activator	CYP2C19 inhib	CYP2C19 activ
Cc1ccccc1NC(=O)CSC1=C(C#N)C(c2ccsc2)CC(=O)N1 (stereo unspecified)	-45	1.4	-6	4	27	0.7
CC(C)Oc1ccccc1C1CC(=O)Nc2c1c(=O)n(C)c(=O)n2C (stereo unspecified)	-8	1.1	-14	11	-11	1.1
OC(COCC1CC=CCC1)Cn1cnc2ccccc21 (stereo unspecified)	39	0.6	8	-6	72*	0.3
O=C(CN1C(=O)c2cccc3cccc1c23)NCc1cccnc1	-20	1.2	-2	2	83*	0.2
COc1ccc2nc(NC(=O)CSc3nc(C)cc(=O)[nH]3)sc2c1	52*	0.5	-2	0	22	0.8
CC(C)C(c1nnnn1C1CCCC1)N(C)C1CCCCC1 (stereo unspecified)	51*	0.5	6	-8	22	0.8
Cc1ccc(C(=O)Oc2cccc(NC(=O)c3ccco3)c2)cc1S(=O)(=O)N1CCC(C)CC1	85*	0.1	-7	2	60*	0.4
CCOC(=O)C1=C(C)NC(SC)=NC1c1ccc(OC)cc1 (stereo unspecified)	.	.	-5	11	.	.
CC1CCCCC1NC(=O)Cn1nnc(-c2ccc(Cl)cc2)n1 (stereo unspecified)	-8	1.1	11	-11	71*	0.3
Cc1ccnc(NC(=O)CCC(=O)N(CC(=O)NC2CCCCC2)c2cccc(C)c2C)c1	56*	0.4	9	-8	42	0.6
O=C(c1cnn2c1NC(c1ccco1)CC2C(F)(F)F)N1CCN(c2cccc(Cl)c2)CC1 (stereo unspecified)	75*	0.2	8	-3	81*	0.2
COc1ccc(-c2nnc(SCC(=O)N3CCCC3)o2)cc1OC	.	.	8	-4	.	.
CCOc1c(CNCCNC(=O)c2nonc2N)cccc1OC	-8	1.1	2	0	74*	0.3
Cc1ccc(CNC(=O)CCCC(=O)O)cc1	14	0.9	-9	5	-11	1.1
Cn1ccnc1SCC(=O)Nc1ccc2ccccc2c1	19	0.8	42	-42	93*	0.1
C=CCNc1nc(Nc2ccc(OC)cc2)nc(OCC)n1	3	1	2	-2	10	0.9
CCOC(=O)/C(C(C)=O)=C1\OC(=O)c2ccccc21	58*	0.4	5	-5	20	0.8
CC(C)Nc1nc(NC(C)C)nc(OCCOC(=O)Nc2ccccc2)n1	30	0.7	1	0	30	0.7

Assay outcomes from PubChem BioAssay.
